{"source": "PubChem BioAssay AID485317", "about": "(Broad Institute, 2010)", "note": "Screen size: about 290,000 compounds; about 11,000 (3.8%) were called active.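 The calls were made as follows: active = mean replicate inhibition above about 79%, with every replicate also reaching it (limit read from the data); inconclusive = only one of the two criteria met; inactive = mean below limit and not every replicate reaching it.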 This excerpt belongs to a sample that is enriched for actives."}
{"target": "FAD-linked sulfhydryl oxidase ALR (Homo sapiens) (UniProt P55789)", "sequence (P55789 whole entry, looked up)": "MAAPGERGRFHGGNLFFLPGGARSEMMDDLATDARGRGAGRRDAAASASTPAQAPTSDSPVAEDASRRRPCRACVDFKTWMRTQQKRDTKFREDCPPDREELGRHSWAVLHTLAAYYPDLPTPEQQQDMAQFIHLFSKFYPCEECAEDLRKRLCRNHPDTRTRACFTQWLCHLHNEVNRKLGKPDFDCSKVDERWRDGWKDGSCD", "experiment": "ALR-catalysed DTT oxidation blockers – biochemical, H2O2 detection, HRP-luminol luminescence, single point, primary screen (AID 485317)", "conditions": "purified ALR, hits give high values, concentration not given here"}
{"compound": "COc1ccc(C(=O)OC(C)C(=O)NC2CCCC2)cc1S(=O)(=O)N1CCOCC1", "note": "(configuration not stated)", "inhibition": "0.414% (inactive)"}
{"compound": "O=C(Nc1cccc([N+](=O)[O-])c1)Nn1cnnc1", "inhibition": "-12.6% (inactive)"}
{"compound": "COCOc1cc(O)c(C(=O)/C=C/c2ccc(OCOC)c(OCOC)c2)c(OCOC)c1", "inhibition": "94.9% (active)"}
{"compound": "OCC(O)CN(c1ccccc1)c1ccccc1", "note": "(configuration not stated)", "inhibition": "99% (active)"}
{"compound": "CC(=O)c1cccc(OCC(=O)OCC(=O)Nc2cc(S(=O)(=O)N3CCCCC3)ccc2C)c1", "inhibition": "-1.77% (inactive)"}
{"compound": "COc1ccc(NC(=O)CSCc2ccc([N+](=O)[O-])cc2)cc1OC", "inhibition": "-0.226% (inactive)"}
{"compound": "CC1(C)O[C@@H]2[C@H](O1)[C@@H](CO)O[C@H]2n1c(N2CCCCC2)nc2c(N)ncnc21", "inhibition": "1.47% (inactive)"}
{"compound": "COc1cc(/C=N/NC(=O)c2ccc(N3CCCC3=O)cc2)ccc1O", "inhibition": "28% (inactive)"}
{"compound": "COc1ccc(-c2c3c(=O)n(C)c(=O)n(C)c3cn2-c2cccc(OC)c2)cc1", "inhibition": "-5.98% (inactive)"}
{"compound": "COc1ccc(-c2cc(C(=O)N(C)Cc3ccc(OC)c(OC)c3OC)c3ccccc3n2)cc1OC", "inhibition": "0.485% (inactive)"}
{"compound": "COc1cccc(NC(=O)Cn2c3ccccc3c3nc4n(c(=O)c32)CCS4)c1", "inhibition": "85.8% (active)"}
{"compound": "CCCCSc1[nH]c(=O)c(C(=O)OCC)cc1C#N", "inhibition": "90% (active)"}
{"compound": "Cc1cc(C(=O)CSc2nc(N)cc(=O)[nH]2)c(C)n1CCc1ccc(Cl)cc1", "inhibition": "3.32% (inactive)"}
{"compound": "Cc1ccc(-c2nn(-c3ccc(F)cc3)cc2C(=O)NCC(c2cccs2)N2CCOCC2)cc1", "note": "(configuration not stated)", "inhibition": "-3.7% (inactive)"}
{"compound": "CC(=O)NC1CC2CCCC(C1)N2CC(=O)Nc1ccccc1", "note": "(configuration not stated)", "inhibition": "-9.69% (inactive)"}
{"compound": "COc1ccc(OCC(=O)N2CCOCC2)cc1", "inhibition": "-7.03% (inactive)"}
{"compound": "COc1ccccc1CSc1ncc(-c2ccc([N+](=O)[O-])cc2)[nH]1", "inhibition": "-12.3% (inactive)"}
{"compound": "O=C1N[C@H](Cc2ccccc2)C(=O)N[C@H]1Cc1cn(S(=O)(=O)c2ccccc2)c2ccccc12", "inhibition": "-2.64% (inactive)"}
{"compound": "C[C@H](OC(=O)n1ccnc1)[C@@H]1O[C@@]2(C)CCC[C@@H]1O2", "inhibition": "4.53% (inactive)"}
{"compound": "COc1ccc(C(=O)NCC2CCCN2S(=O)(=O)c2cccs2)cc1OC", "note": "(configuration not stated)", "inhibition": "-12.1% (inactive)"}
{"compound": "O=C(NCCCN1CCCC1=O)c1ccc(S(=O)(=O)Nc2ccccc2)cc1", "inhibition": "-9.87% (inactive)"}
{"compound": "CCC(=O)N1c2ccc(S(=O)(=O)CCC(=O)N3CCN(c4ccccc4)CC3)cc2CC1C", "note": "(configuration not stated)", "inhibition": "98.5% (active)"}
{"compound": "Cc1cccc(C(=O)N2CCC(c3nc4ccccc4s3)CC2)c1", "inhibition": "-11.6% (inactive)"}
{"compound": "COc1ccc2c(c1)CCNC2Cc1ccc(OC)c(O)c1", "note": "(configuration not stated)", "inhibition": "22% (inactive)"}
{"compound": "O=C(NC1CCCCCC1)C1CCN(C(=O)c2ccc(Cl)cc2)CC1", "inhibition": "0.152% (inactive)"}
{"compound": "CN(C)c1ccc(CNC(=O)CN2C(=O)COc3ccc(S(=O)(=O)N4CCCC4)cc32)cc1", "inhibition": "98.6% (active)"}
{"compound": "COc1ccc(C)cc1NC(=O)CSc1cccc[n+]1[O-]", "inhibition": "-22.2% (inactive)"}
{"compound": "CCOc1ccc(C(=O)NCC(=O)N2CCCCCCC2)cc1OCC", "inhibition": "-5.97% (inactive)"}
{"compound": "Cc1sc2ncnc(N3CCC(C(=O)Nc4nc5ccc(Cl)cc5s4)CC3)c2c1C", "inhibition": "-1.15% (inactive)"}
{"compound": "Cc1ccc(CNS(=O)(=O)CCNC(=O)c2ccccc2)cc1", "inhibition": "0.449% (inactive)"}
{"compound": "CCN1CCN(Cc2nc3c(c(=O)n(C)c(=O)n3C)n2CC(=O)c2ccccc2)CC1", "inhibition": "98.2% (active)"}
{"compound": "CCC1CO/C(=C(\\C(=C(Cl)Cl)N2CCOCC2)[N+](=O)[O-])N1", "note": "(configuration not stated)", "inhibition": "81% (active)"}
{"compound": "COc1ccc(CCNC(=O)CS(=O)(=O)Cc2nc(-c3ccc(C)cc3)oc2C)cc1OC", "inhibition": "21.5% (inactive)"}
{"compound": "OC(CN1C2=NCCCN2c2ccccc21)c1ccc(Br)cc1", "note": "(configuration not stated)", "inhibition": "9.53% (inactive)"}
{"compound": "O=C(CN1CCOCC1)Nc1cc(Cl)ccc1Cl", "inhibition": "-11.6% (inactive)"}
{"compound": "O=C(COC(=O)c1cccc(Cl)c1)Nc1ccc2[nH]c(=O)[nH]c2c1", "inhibition": "-0.957% (inactive)"}
{"compound": "COc1ccc(C(=O)OCC(=O)NCCCc2ccccc2)cc1OC", "inhibition": "1.14% (inactive)"}
{"compound": "O=C(N/C(=C\\c1ccc(F)cc1)C(=O)N1CCCCCC1)c1ccccc1", "inhibition": "39.9% (inactive)"}
{"compound": "C=CCn1c(SCc2cccc(F)c2)nc2cc(C(=O)N3CCC(C(N)=O)CC3)ccc2c1=O", "inhibition": "82.8% (active)"}
{"compound": "Cc1ccc(-c2nc(C)sc2CC(=O)OCC(=O)Nc2c(F)cccc2F)cc1", "inhibition": "-7.76% (inactive)"}
{"compound": "O=C(CSc1ncnc2sccc12)N1CCN(C(=O)c2cccs2)CC1", "inhibition": "3.8% (inactive)"}
{"compound": "CCC(c1nnc(SCC(=O)NNC(=O)c2ccccc2)n1Cc1ccccc1)N(C)C", "note": "(configuration not stated)", "inhibition": "-1.21% (inactive)"}
{"compound": "O=c1cc(O)nc(SCc2ccccc2Cl)[nH]1", "inhibition": "100% (active)"}
{"compound": "Cc1ccc2nc(NC(=O)C3CSC4(C)CCC(=O)N34)sc2c1", "note": "(configuration not stated)", "inhibition": "-0.552% (inactive)"}
{"compound": "Cc1c(C(=O)OCC(=O)N2CCCC2=O)oc2ccccc12", "inhibition": "-37.2% (inactive)"}
{"compound": "COc1ccccc1NC(=O)CSc1nc2sc3c(c2c(=O)n1-c1ccccc1)CCN(C)C3", "inhibition": "99% (active)"}
{"compound": "NC(=O)c1c(NC(=O)c2ccccc2)sc2c1CCCC2", "inhibition": "-3.69% (inactive)"}
{"compound": "CCOC(=O)CSC1=C(C#N)C(c2sccc2C)CC(=O)N1", "note": "(configuration not stated)", "inhibition": "2.21% (inactive)"}
{"compound": "CCc1ccc(NC2Nc3cc(C)nn3S2)cc1", "note": "(configuration not stated)", "inhibition": "97.5% (active)"}
{"compound": "Cc1ccc(N=Nc2c(C)[nH]n(-c3ccccc3)c2=O)cc1", "inhibition": "-12.7% (inactive)"}
{"compound": "Cc1ccc(-c2csc(NC(=O)c3cnccn3)n2)cc1C", "inhibition": "-0.38% (inactive)"}
{"compound": "Cc1ccc(Cl)c(OCC(=O)N(C)CC(=O)Nc2ccc(N3CCOCC3)cc2)c1", "inhibition": "52.9% (inactive)"}
{"compound": "O=C(Nc1ccc(C(=O)N2CCOCC2)cc1)Nc1cccc(C(F)(F)F)c1", "inhibition": "-2.29% (inactive)"}
{"compound": "CCOC(=O)CSc1nc(C)c(Oc2ccc(Cl)cc2Cl)c(=O)[nH]1", "inhibition": "-20.9% (inactive)"}
{"compound": "COc1ccc(NC(=O)CN2C(=O)CSC2=O)cc1", "inhibition": "21.6% (inactive)"}
{"compound": "CC(OC(=O)CN1C(=O)c2ccccc2C1=O)C(=O)c1ccccc1", "note": "(configuration not stated)", "inhibition": "4.65% (inactive)"}
{"compound": "COc1cc(OC)cc(C(=O)NCC(=O)N2CCCCCCC2)c1", "inhibition": "-4.06% (inactive)"}
{"compound": "O=C(/C=C/c1ccc(F)cc1)NC(=S)NNC(=O)c1cccnc1", "inhibition": "91.2% (active)"}
{"compound": "COC(=O)c1ccc(NC(=O)CSc2nnc(CNc3ccc(OC)cc3)n2C)cc1", "inhibition": "-7.45% (inactive)"}
{"compound": "O=C(COC(=O)c1ccc(F)c(S(=O)(=O)N2CCOCC2)c1)NCc1ccc2c(c1)OCO2", "inhibition": "-8.6% (inactive)"}
{"compound": "Cc1cccc(N2C(=O)SC(N(CC(=O)O)c3cccc(C)c3)C2=O)c1", "note": "(configuration not stated)", "inhibition": "98.6% (active)"}
{"compound": "Cc1cc(-c2cccs2)nc(-n2cccc2)n1", "inhibition": "23.5% (inactive)"}
{"compound": "Cc1cc(C(=O)COC(=O)CNC(=O)c2ccc(F)cc2)c(C)n1Cc1ccco1", "inhibition": "-2.4% (inactive)"}
{"compound": "COc1ccc(C2(c3ccc(OC)cc3)NC(=O)N(CC(=O)Nc3cc(C)on3)C2=O)cc1", "inhibition": "-0.145% (inactive)"}
{"compound": "CC(=O)C1=C(C)NC2=C(C(=O)CC(C)(C)C2)C1C", "note": "(configuration not stated)", "inhibition": "-3.96% (inactive)"}
{"compound": "Cc1ccc(S(=O)(=O)N(C)C)cc1NC(=O)CN1c2cccc3cccc(c23)S1(=O)=O", "inhibition": "-16.6% (inactive)"}
{"compound": "Cc1cc(NC(=O)CSc2nc(=O)cc(N)n2-c2ccc(F)cc2)no1", "inhibition": "-1.5% (inactive)"}
{"compound": "CCOc1ccc(N=Cc2c(O)n(-c3cccc(C)n3)c(=O)c3ccccc23)cc1", "inhibition": "-11.1% (inactive)"}
{"compound": "CC(=O)c1c(OCC(=O)N(C)C2CCCCC2)ccc2c(C)cc(=O)oc12", "inhibition": "-4.49% (inactive)"}
{"compound": "CCN(CC(=O)Nc1ccc(OC)cc1)C(=O)CSCc1ccc(C)cc1", "inhibition": "-1.67% (inactive)"}
{"compound": "CC1O[C@@H](OC2C(O)C(C)O[C@H](OC(=O)[C@]34CCC(C)(C)C[C@H]3C3=CCC5[C@@]6(C)CC(O)C(O[C@@H]7OC(CO)C(O)[C@@H](O)[C@@H]7O)[C@@](C)(C(=O)O)C6CC[C@@]5(C)[C@]3(CO)CC4)C2O[C@H]2OC(C)[C@@H](O[C@@H]3OCC(O[C@@H]4OC(CO)C(O)[C@H](O)C4O)[C@@H](O)[C@@H]3O)[C@H](O)C2O)C(O)C(O)C1O", "note": "(some centres not stated)", "inhibition": "22.9% (inactive)"}
{"compound": "O=C1C=CN2CCCC2CC1", "note": "(configuration not stated)", "inhibition": "-8.59% (inactive)"}
{"compound": "Cc1cc(C)cc(-c2nnc(SCC(=O)NC3CC3)o2)c1", "inhibition": "-0.0792% (inactive)"}
{"compound": "O=C(NNC(=O)C1CCC1)c1ccccc1", "inhibition": "-8.4% (inactive)"}
{"compound": "CCOc1ccc(NS(=O)(=O)c2ccc(C(=O)NCC(c3ccccc3OC)N3CCCC3)cc2)cc1", "note": "(configuration not stated)", "inhibition": "0.447% (inactive)"}
{"compound": "C=CCNC(=O)CSc1nc2scc(-c3ccco3)c2c(=O)n1CC=C", "inhibition": "-0.872% (inactive)"}
{"compound": "CCOC(=O)c1[nH]c2ccc(OC)cc2c1NC(=O)CCN1CCN(Cc2ccccc2)CC1", "inhibition": "24.1% (inactive)"}
{"compound": "NNC(=O)COc1ccc(C2SCCS2)cc1", "inhibition": "89.6% (active)"}
{"compound": "CC1C(=O)N2CCCc3cc(S(=O)(=O)NCc4ccc(F)cc4)cc1c32", "note": "(configuration not stated)", "inhibition": "2.55% (inactive)"}
{"compound": "CCCN(CC(=O)NC(=O)NC1CCCCC1)CC(=O)Nc1cc(Cl)ccc1Cl", "inhibition": "-2.78% (inactive)"}
{"compound": "O=C(OCCN1C(=O)c2ccccc2C1=O)[C@@H]1CC(O)CN1S(=O)(=O)c1ccccc1[N+](=O)[O-]", "note": "(some centres not stated)", "inhibition": "-2.79% (inactive)"}
{"compound": "CN(C)S(=O)(=O)c1ccc(C(=O)NCC2(N3CCOCC3)CCCCC2)cc1", "inhibition": "-19.4% (inactive)"}
{"compound": "Cc1cc(NC(=O)CSCc2nc(-c3cccc(Cl)c3)oc2C)no1", "inhibition": "96.6% (active)"}
{"compound": "COc1ccc(/C=C/C(=O)c2ccc(NS(=O)(=O)c3ccc(C)cc3)cc2)cc1O", "inhibition": "82.9% (active)"}
{"compound": "CCCn1c(C2CCCN2c2nc(-c3ccc(OC)cc3)cs2)nc2ccccc21", "note": "(configuration not stated)", "inhibition": "-0.584% (inactive)"}
{"compound": "COc1ccc(CNC(=O)C2CCCC2)cc1", "inhibition": "-0.518% (inactive)"}
{"compound": "Nc1ccc(OCC(O)C[n+]2ccc(CCS(=O)(=O)[O-])cc2)cc1", "note": "(configuration not stated)", "inhibition": "98.1% (active)"}
{"compound": "O=C(CCCCO)c1ccc(O)c(Cl)c1", "inhibition": "7.83% (inactive)"}
{"compound": "CCOC(=O)c1c(NC(=O)CSc2nnc(C)c(=O)[nH]2)sc2c1CCC2", "inhibition": "90% (active)"}
{"compound": "O=C(Cn1c(=O)sc2ccccc21)Nc1nc2c(s1)CCCC2", "inhibition": "42.4% (inactive)"}
{"compound": "CCc1ccc2c(c1)C1(NN=C(c3ccccc3)S1)C(=O)N2", "note": "(configuration not stated)", "inhibition": "33.8% (inactive)"}
{"compound": "CN1CCN(c2nc(Nc3ccc(O)cc3)nc3ccccc23)CC1", "inhibition": "98.9% (active)"}
